Source: PubChem
G9a inh: inhibitors of human histone lysine methyltransferase G9a; Q96KQ7; G9a H3K9 monomethylation, AlphaScreen, 2 h; Potency, µM (top dose mostly 102 µM), for the others: at the top dose activity, negative = inhibition, hits mostly inhibitors; hit rate 8.8% among 350,000; AID 504332; further: on the % scale 0 is the no-effect control and ±100 the full control effect; nearly all actives have a fitted effect of over 75% in size
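Methyltransferase reactions run at room temperature for 2 h (20 nM enzyme, 500 nM biotin-H3K9 peptide, 20 uM SAM) after a 15 min compound preincubation; product detected by AlphaScreen beads and anti-H3K9me1 antibody.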
HP1b chromo inh: inhibitors of HP1-beta chromodomain binding to methylated histone tails; P83916; AlphaScreen HP1-beta / biotin-H3K9me3 peptide binding; Potency, µM (doses to about 114 µM), inactives show at the highest dose activity change, negative = inhibition, most hits filed as inhibitors; hit rate 0.56% among 390,000; AID 540317; further: nearly all actives have a fitted effect of over 70% in size
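HP1-beta protein (50 nM final) preincubated 30 min at room temperature with biotinylated H3(1-18)K9me3 peptide (50 nM) in PBS pH 7.4, 0.01% Tween-20, then compound added for 30 min. AlphaScreen streptavidin donor/nickel chelate acceptor beads (10 ug/mL final), 30 min dark, luminescence read.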
JMJD2A Tudor inh: blocks the human JMJD2A Tudor domain | AlphaScreen JMJD2A-Tudor / H3K4me3 peptide binding | Potency, µM (top dose mostly 114 µM), without a hit: top-dose activity change, negative = inhibition, actives largely listed as inhibitors | hit rate 4.4% among 390,000 | AID 504339; further: on the % scale 0 is the no-effect control and ±100 the full control effect; nearly all actives have a fitted effect of over 50% in size
Target sequence (O75164 whole entry, looked up, the tested form may be a part): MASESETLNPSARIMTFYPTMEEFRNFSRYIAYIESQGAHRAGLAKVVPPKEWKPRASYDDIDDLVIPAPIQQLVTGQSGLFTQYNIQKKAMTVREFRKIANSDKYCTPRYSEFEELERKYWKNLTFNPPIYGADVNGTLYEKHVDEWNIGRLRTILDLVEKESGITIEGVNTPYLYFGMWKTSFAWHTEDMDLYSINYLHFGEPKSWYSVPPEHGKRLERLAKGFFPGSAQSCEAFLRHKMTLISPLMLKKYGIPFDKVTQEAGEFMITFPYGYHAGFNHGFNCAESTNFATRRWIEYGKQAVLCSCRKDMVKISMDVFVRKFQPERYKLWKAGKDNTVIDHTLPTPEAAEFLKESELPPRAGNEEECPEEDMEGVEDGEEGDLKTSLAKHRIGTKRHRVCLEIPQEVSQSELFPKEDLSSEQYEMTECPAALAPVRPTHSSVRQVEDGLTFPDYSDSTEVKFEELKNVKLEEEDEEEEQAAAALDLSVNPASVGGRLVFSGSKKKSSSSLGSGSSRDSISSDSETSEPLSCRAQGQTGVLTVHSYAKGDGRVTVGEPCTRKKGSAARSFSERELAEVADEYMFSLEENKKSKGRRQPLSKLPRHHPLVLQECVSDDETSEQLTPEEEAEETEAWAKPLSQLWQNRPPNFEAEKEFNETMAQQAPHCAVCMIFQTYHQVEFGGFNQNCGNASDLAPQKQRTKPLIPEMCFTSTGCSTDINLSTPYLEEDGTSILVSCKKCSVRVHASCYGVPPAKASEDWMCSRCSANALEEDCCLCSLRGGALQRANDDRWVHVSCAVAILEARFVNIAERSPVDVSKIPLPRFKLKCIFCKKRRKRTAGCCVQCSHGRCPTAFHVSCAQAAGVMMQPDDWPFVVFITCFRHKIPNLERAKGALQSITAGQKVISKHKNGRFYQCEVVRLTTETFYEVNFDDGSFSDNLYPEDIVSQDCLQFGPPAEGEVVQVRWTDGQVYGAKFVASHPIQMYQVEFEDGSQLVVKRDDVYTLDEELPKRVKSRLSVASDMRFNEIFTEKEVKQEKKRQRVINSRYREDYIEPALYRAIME
BAZ2B inh: blocks human BAZ2B; Q9UIF8; AlphaScreen BAZ2B-H3K14Ac peptide displacement; Potency, µM (top dose mostly 114 µM), for inactives: at the highest dose activity change, negative = inhibition, most hits filed as inhibitors; hit rate 4.4% among 360,000; AID 504333; further: on the % scale 0 is the no-effect control and ±100 the full control effect; nearly all actives have a fitted effect of over 60% in size
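Protein-peptide AlphaScreen: BAZ2B 50 nM, b-H3K14Ac 50 nM, 1x PBS pH 7.4 + 0.01% Tween-20. Preincubation 30 min RT; cpd 30 min RT (top 110 uM); beads 20 min RT, light-protected.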
L3MBTL1 block: blocks human L3MBTL1; Q9Y468; AlphaScreen L3MBTL1–H3K9me1 peptide binding; Potency, µM (top dose mostly 57.1 µM), for the others: at the top dose activity, negative = inhibition, hits mostly inhibitors; hit rate 0.66% among 230,000; AID 485360; further: on the % scale 0 is the no-effect control and ±100 the full control effect; nearly all actives have a fitted effect of over 60% in size
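Read-out is AlphaScreen signal from streptavidin donor and nickel chelate acceptor beads (10 ug/mL final each) bridging L3MBTL1 (50 nM) and biotinylated K9-monomethylated H3(1-15) peptide (75 nM), after 30 min compound exposure at room temperature.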
An asterisk follows results filed as active; ? = inconclusive; / = no result given; ! = not active in a repeat; [ ] = dose if it differs, or a comment. The list is not random: actives were taken first. Their share in the collection is about 11%. The call rests on the fitted dose curve; in most records, active means well fitted inhibition curve with a large enough effect; inconclusive means small, poorly fitted or top-dose-only effect; inactive means no such curve, though single readings can be large or run the other way. Potency means the concentration at half of the fitted maximal effect.

SMILES | G9a inh | HP1b chromo inh | JMJD2A Tudor inh | BAZ2B inh | L3MBTL1 block
Cc1ccc(N(C)C(=O)Cn2cc(S(=O)(=O)N3CCCC3)c(S(=O)(=O)N3CCCC3)c2)cc1 | -11%[59 µM] | 13% | -6% | 7%[57.1 µM] | /
O=C(/C=C/c1ccc(O)c(O)c1)O[C@@H]1C[C@](O)(C(=O)O)C[C@@H](O)[C@H]1O | 13µM*! | 33% | 18µM*! | -3% | 8%
Cc1ccc2[nH]c3c(=O)n(Cc4ccncc4)cnc3c2c1 | -5% | 32% | -11% | 50µM* | /
COc1cccc(C(=O)N2c3nc(-c4ccco4)nn3C3(CCCCC3)[C@@H]3CCCC[C@@H]32)c1 | 18µM* | 22% | -24% | ? | /
CCCn1nc(C(=O)Oc2ccc3c(C)cc(=O)oc3c2)c2ccccc2c1=O | 14µM* | 32% | -10% | -3% | 6%
N[C@@H](Cc1ccccc1)c1nnc2sc(SCc3ccccc3)nn12 | 7.1µM* | 71% | ? | ? | 7%[11.4 µM]
CC(C)CNC(=O)Nc1cc(C(=O)NCc2ccc(C(C)C)cc2)ccc1N1CCCC1 | 11%[12.7 µM] | 13% | -13% | -16% | /
Cc1cccc2nc(CSc3nc4ccccc4[nH]3)cn12 | -32% | 24% | -17% | -16% | 5%
CCC(C)OC(=O)C1=C(C)NC2=C(C(=O)C(C(=O)OC)C(C)C2)C1c1ccc(N(C)C)cc1 (stereo not drawn) | 5µM* | ? | 18µM* | ? | -7%
CCOc1ccc(NCC2CCOC(C)(C)C2)cc1 (stereo not drawn) | 7.1µM* | -6% | -36% | ? | -8%
O=S(=O)(N/N=C/c1cccnc1)c1ccc(Cl)c(Cl)c1 | 18µM* | 13% | -16% | -5% | -3%
C/C(=N/NS(=O)(=O)c1ccc(C)cc1)[C@H]1C[C@@H]1c1ccccc1 | 13µM* | 43% | 4% | 1% | 5%
Cc1ccccc1OCC(=O)N(Cc1ccc(N(C)C)cc1)C1CCS(=O)(=O)C1 (stereo not drawn) | 32µM* | -14% | ? | -46% | -2%
Cc1ccc(NS(=O)(=O)c2cc3c(cc2Cl)CCC(=O)N3)cc1Cl | / | / | 5% | / | /
O=C(CN1CC(=O)Oc2ccccc21)NCc1ccco1 | ? | 6% | -28%[11.4 µM] | 45µM* | 2%
Cc1ccc(C)c(NC(=O)Cn2cc(C(=O)C3CCCCC3)c3ccccc32)c1 | -4%[59 µM] | 32% | -3% | 3%[57.1 µM] | /
CC(C)c1ccc(N2C(=NC(=O)C3CCCO3)SC3CS(=O)(=O)CC32)cc1 (stereo not drawn) | 4% | 61% | -3% | -18% | /
CCCc1nn2c(=O)cc(CSCC(=O)Nc3ccccc3OC)nc2s1 | 13% | 47% | -4% | ? | /
Cc1nc(NS(=O)(=O)c2ccccc2)sc1NC(=O)Nc1ccc(Cl)cc1 | -26%[12.7 µM] | -9% | ? | 50µM* | /
O=C(/C=C/c1cccnc1)c1ccc([N+](=O)[O-])cc1 | 13µM* | -17% | ? | -18% | /
CCOC(=O)c1cnn2c(C(F)(F)F)cc(-c3ccc(Br)cc3)nc12 | -38%[59 µM] | 48% | 5% | 1% | /
C=CCn1c(CNS(=O)(=O)c2ccc(Br)cc2)n[nH]c1=S | 32µM* | 29% | 28µM* | -13% | /
CCCCn1c(SCC(=O)NC2CCS(=O)(=O)C2)nnc1-c1ccc(OC)cc1 (stereo not drawn) | ? | 31% | -4% | 0% | 8%
CCN1C2=C(C(=O)CCC2)C(c2ccc(O)cc2)C2=C1CCCC2=O | 20µM* | 27% | -1% | 5% | 6%
Cc1ccc(NC(=O)c2c(C)oc3ccc(O)c(CN4CCCCCC4)c23)c(C)c1 | -30%[59 µM] | 9% | -33% | -25% | /
SMILES | G9a inh | HP1b chromo inh | JMJD2A Tudor inh | BAZ2B inh | L3MBTL1 block
c1ccc(-c2cnc(-c3ccccc3)nc2)cc1 | ? | 32% | -10% | -5% | /
NC(=O)Cn1c(=O)n(CCC(=O)NCCSCc2ccccc2)c(=O)c2ccccc21 | 7% | 7%[57 µM] | -13% | -6% | -8%
CC(OC(=O)COc1ccc(C#N)cc1)C(=O)Nc1ccc(Cl)cn1 (stereo not drawn) | -6% | 22% | -14% | 0% | 2%
C=C(C)Cc1c(C)c(C#N)c2[nH]c3ccccc3n2c1=O | -2% | 37% | -20% | -7% | /
Cc1ccc2c(CC(=O)N3CCN(c4cccc(Cl)c4)CC3)coc2c1 | -31%[59 µM] | 31% | -16% | -10% | /
CCN(CC)c1ccc(/C=N/N2CCN(Cc3ccc(Cl)cc3)CC2)c(O)c1 | 10µM* | ? | ? | 3.5µM* | -14%
O=C(C1CCC1)N1CCN(c2cccc(C(F)(F)F)c2)CC1 | 4% | 54% | -4% | -2% | /
Cc1ncc([N+](=O)[O-])n1S(=O)(=O)c1cc(Cl)ccc1Cl | -18% | 22% | -11% | -25% | 6%
Cc1ccc(S(=O)(=O)NC(N)=NCCC[C@@H](N)C(=O)Nc2cc(C(F)(F)F)ccc2Cl)cc1 | / | / | -25% | / | /
Cc1ccc2c(c1)c1c(n2CC(O)CN2CCOCC2)CCCC1 (stereo not drawn) | ? | / | / | -35% | ?
Clc1cccc(-c2nnc(SCc3nc4ccccc4[nH]3)n2Cc2ccco2)c1 | 40µM* | -5% | ? | ? | -12%
CCC1Nc2ccccc2-c2nnc(SC)nc2O1 (stereo not drawn) | ? | 25% | -9% | -30% | /
CN1CCN(S(=O)(=O)c2ccc(N(C)Cc3ccc(C(F)(F)F)cc3)c([N+](=O)[O-])c2)CC1 | -13%[12.7 µM] | ? | 25µM* | 40µM* | -23%
Fc1ccc(-n2c(-c3cc(C4CC4)[nH]n3)n[nH]c2=S)cc1Cl | 1.6µM* | 11% | 79µM* | ? | /
CN1CCC(N(C)S(=O)(=O)c2ccc(NC(=O)COc3ccc([N+](=O)[O-])cc3)cc2)CC1 | 13µM* | 24% | -11% | ? | -14%
Cn1ccc(-c2ccccc2)n1 | 17% | 38% | -5% | 1% | -7%
Cc1nc2c3ccccc3nc(NNC(=O)CCC(=O)N3CCN(c4cc(Cl)ccc4C)CC3)n2n1 | 1%[59 µM] | 40% | -15% | -12% | /
C=CCNC(=S)N1CCN(C2CCCCC2)CC1 | 7% | 24% | -5% | -19% | /
Cc1ccc(C(=O)Nc2nc(-c3ccccn3)cs2)s1 | -2%[2.33 µM] | 27% | 56µM* | 20µM* | ?
N#CCCN(C(=O)COC(=O)C12CC3CC(CC(O)(C3)C1)C2)c1ccc(F)cc1 | 1.4µM* | 19% | -5% | 13% | 5%
COc1ccc(NC(=O)CN2CCN(C3c4ccccc4-c4ccccc43)CC2)c(OC)c1 | 45µM* | -18% | ? | ? | 7%
